USP1-UAF1 inh: Inhibitors of USP1/UAF1: Primary Screen | Ubiquitin carboxyl-terminal hydrolase 1 (Homo sapiens), O94782 | recombinant USP1/UAF1, Ub-Rhodamine cleavage fluorescence | actives 0.23% (n = 390,000) | Potency, µM (titrated, usually from 57.1 µM), most hits filed as inhibitors; also: nearly all actives have a fitted effect of over 60% in size
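USP1/UAF1 complex (1 nM) preincubated 15 min at room temperature with compound, then Ub-Rho substrate (150 nM final) added. Kinetic fluorescence at 480/540 nm over 6 reads at 60 s intervals; 50 mM HEPES pH 7.8, 0.5 mM EDTA, 0.1 mg/ml BSA, 1 mM TCEP, 0.01% Tween-20.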
VDR inhibitor: Inhibitors of the vitamin D receptor (VDR): qHTS; Vitamin D3 receptor (Homo sapiens), P11473; VDR-SRC2-3 peptide fluorescence polarization, 2 h; Potency, µM, usual class: inhibitors; actives 0.93% (n = 400,000); AID 504847, 2011
Target sequence (P11473 whole entry, looked up): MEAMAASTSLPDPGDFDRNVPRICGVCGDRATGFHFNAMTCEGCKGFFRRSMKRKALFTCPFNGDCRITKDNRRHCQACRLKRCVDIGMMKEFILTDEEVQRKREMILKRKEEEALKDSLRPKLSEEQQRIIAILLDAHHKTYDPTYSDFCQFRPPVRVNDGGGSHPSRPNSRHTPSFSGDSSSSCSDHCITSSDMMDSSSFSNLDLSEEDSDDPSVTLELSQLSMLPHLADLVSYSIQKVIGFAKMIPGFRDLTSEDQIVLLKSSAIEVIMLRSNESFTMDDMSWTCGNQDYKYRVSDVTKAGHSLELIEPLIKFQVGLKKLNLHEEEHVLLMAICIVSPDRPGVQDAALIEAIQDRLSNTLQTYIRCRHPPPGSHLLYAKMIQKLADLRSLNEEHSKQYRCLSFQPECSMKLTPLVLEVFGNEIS
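Reagent solutions, kept cold and dark, are dispensed first; compounds are then pinned in at 23 nl, plates briefly spun, and incubated 2 h at ambient temperature. Inhibition of VDR–SRC2-3 peptide binding is read by fluorescence polarization.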
GCN5L2 inh: qHTS Assay for Inhibitors of GCN5L2; actives 0.21% (n = 390,000); Histone acetyltransferase KAT2A (Homo sapiens), Q92830; Potency, µM (series often up to 58.9 µM), hits mostly inhibitors; GCN5L2 HAT assay, ThioGlo1 CoA-SH fluorescence
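Titration-based screen in which CoA formation is detected via maleimide probe ThioGlo1 (50uM) turning fluorescent on thiol reaction; substrates H3(1-25) 75uM and acetyl-CoA 70uM, GCN5L2 20nM, 20 min incubation at room temperature.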
TSG101-PTAP inh: qHTS Assay for Iinhibitors of HIV-1 Budding by Blocking the Interaction of PTAP/TSG101; Tumor susceptibility gene 101 protein (Homo sapiens), Q99816; Fluorescence polarization, FITC-PTAP peptide / Tsg101 binding; Potency, µM (top dose mostly 115 µM), most hits filed as inhibitors; 340,000 tested, under 10 active; active = well fitted inhibition curve with a large enough effect in the main read-out, with a control signal flat, not every such curve was filed as active; inconclusive = small, poorly fitted or top-dose-only effect, or effect the other way, or a change in a side signal; inactive = no such curve, though single readings can be large or run the other way
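Tsg101 binding domain (10 uM final) was mixed with compound and a FITC-labeled PTAP peptide (50 nM final) in HEPES pH 7.5 buffer with NaCl, Tween 20, EDTA and TCEP; fluorescence polarization was read after 20 min at r.t.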
PLK1 PBD inh: qHTS for Inhibitors of PLK1-PDB (polo-like kinase 1 - polo-box domain): Primary Screen. actives 2.8% (n = 360,000). Plk1 PBD binding of FITC phosphopeptide, fluorescence polarization. Potency, µM, most hits filed as inhibitors. AID 720504, 2013; also: series mostly up to about 57 µM; nearly all actives have a fitted effect of over 65% in size
USP1-UAF1 confirm: Inhibitors of USP1/UAF1: Hit Validation in Primary Assay; shares compounds with VDR inhibitor; actives 50% (n = 50); Ub-Rhodamine cleavage, fluorescence kinetic read; Potency, µM (titrated, usually from 56.8 µM), hits mostly inhibitors
VDR inh confirm: qHTS for Inhibitors of the vitamin D receptor (VDR): Hit Validation in Primary Screen; VDR-coactivator inhibition assay, qHTS confirmation; shares compounds with VDR inhibitor; actives 89% (n = 840); Potency, µM, hits mostly inhibitors
VDR FP fluor: qHTS for Inhibitors of the vitamin D receptor (VDR): Hit Validation using a Fluorescein Assay. shares compounds with VDR inhibitor. VDR-coactivator binding, fluorescein fluorescence polarization. Potency, µM (titrated, usually from 57.1 µM), most hits filed as inhibitors. actives 48% (n = 840). AID 602200, 2012
VDR bla: qHTS for Inhibitors of the vitamin D receptor (VDR): Hit Validation using a Beta-Lactamase Assay; shares compounds with VDR inhibitor; VDR beta-lactamase reporter cells, FRET ratio; cells co-treated with VDR agonist LG190178; Potency, µM (highest dose often 46.1 µM), most hits filed as inhibitors; actives 23% (n = 840); AID 602202, 2012
VDR viability: qHTS for Inhibitors of the vitamin D receptor (VDR): Hit Validation using a Cytotoxicity Assay | shares compounds with VDR inhibitor | cytotoxicity counter-screen, cell viability, qHTS | Potency, µM (highest dose often 48.3 µM), actives largely listed as cytotoxic | actives 18% (n = 840); also: nearly all actives have a fitted effect of over 75% in size
Of the large screens only hits and unclear results are named; the others gave an inactive call (follow-up assays come after a bar, where shown). This is a sample that favours compounds with a hit; in the whole collection about 3% have one here. Unless noted, calls follow the shape of the dose curve; as a rule, active = well fitted curve in the direction sought with a large enough effect; inconclusive = small, poorly fitted or top-dose-only effect, or another doubt; inactive = no such curve, though single readings can be large; an effect the other way counts as inactive or inconclusive.

CS(=O)(=O)c1nc(-c2ccccc2)cc(C(F)(F)F)n1	VDR inhibitor inconclusive, PLK1 PBD inh 24µM | VDR inh confirm 8.9 | VDR FP fluor 4.5µM | VDR bla 18µM | VDR viability 24µM
CCc1ccc(CC(=S)N2CCOCC2)cc1	none
CCOC(=O)C1=C(Cc2ccc(Cl)cc2)C(=O)c2ccccc2C1=O	USP1-UAF1 inh inconclusive, VDR inhibitor 6.3µM, PLK1 PBD inh 4.7µM | VDR inh confirm 1.8 | VDR FP fluor inconclusive | VDR bla 23µM | VDR viability inconclusive
CCCOc1ccc(C(=O)CCNC(Cc2c[nH]c3ccccc23)C(=O)O)cc1 (stereo unspecified)	VDR inhibitor 45µM, PLK1 PBD inh 5.3µM | VDR inh confirm 19 | VDR FP fluor inconclusive | VDR bla inactive | VDR viability inconclusive
Clc1cc(NCc2ccccc2)ncn1	none
CC1=C(C#N)C(=O)NC(=O)/C1=C\c1ccc(-c2cc(C)c(C)cc2[N+](=O)[O-])o1	USP1-UAF1 inh inconclusive, VDR inhibitor 25µM, GCN5L2 inh inconclusive, PLK1 PBD inh 4.7µM | VDR inh confirm 10 | VDR FP fluor 8.9µM | VDR bla inactive | VDR viability inactive
COc1ccccc1NC1=C(Cl)C(=O)N(c2ccccc2)C1=O	none
Cc1ccc(-c2ccc(/C=C3/NC(=O)NC3=O)o2)cc1[N+](=O)[O-]	none
CCOC(=O)c1c2c(n(-c3ccc(OC)cc3)c1C)C(=O)C(=O)c1ccccc1-2	USP1-UAF1 inh 1.8µM, VDR inhibitor 18µM, PLK1 PBD inh inconclusive (no result: GCN5L2 inh) | VDR inh confirm 12 | VDR FP fluor 11µM | VDR bla 5.8µM | VDR viability 6.3µM
Nc1ccc(-c2nc3ccc(-c4nc5ccc(N)cc5[nH]4)cc3[nH]2)cc1	GCN5L2 inh inconclusive (no result: USP1-UAF1 inh, TSG101-PTAP inh, PLK1 PBD inh) | USP1-UAF1 confirm inconclusive
CCOc1ccc(/C=C/C(=O)c2c(O)c3ccccc3oc2=O)cc1	VDR inhibitor 8.9µM, TSG101-PTAP inh inconclusive | VDR inh confirm 8.4 | VDR FP fluor inactive | VDR bla inactive | VDR viability inconclusive
COc1cccc(C(=O)NCC(=O)OCc2cc(=O)n3c(C)csc3n2)c1	none (no result: TSG101-PTAP inh, PLK1 PBD inh)
O=C1C(Cc2ccccc2)Nc2ncnc(N3CCN(c4ccccc4)CC3)c2N1Cc1ccccc1 (stereo unspecified)	GCN5L2 inh inconclusive, PLK1 PBD inh inconclusive
CCOC(=O)C1C(=O)NC(SCC(=O)Nc2nccs2)=C(C#N)C1c1ccccc1OCC (stereo unspecified)	USP1-UAF1 inh inconclusive, VDR inhibitor 35µM, PLK1 PBD inh 2.7µM | VDR inh confirm 12 | VDR FP fluor inconclusive | VDR bla inactive | VDR viability inconclusive
C=CCn1c(Oc2ccccc2)nc2c1c(=O)n(C)c(=O)n2C	none
CCCOc1ccc(CNC(=O)C2CCN(C(=O)c3sccc3-n3cccc3)CC2)cc1	none (no result: TSG101-PTAP inh, PLK1 PBD inh)
COc1cccc(NC(=O)Cn2c(=O)n(CCCCC(=O)NCc3ccccc3Cl)c(=O)c3ccccc32)c1	none (no result: TSG101-PTAP inh, PLK1 PBD inh)

High-throughput results (PubChem BioAssay)
